Laboratory results taken from ChEMBL document CHEMBL1157539, “Thousands of chemical starting points for antimalarial lead identification” (Nature, 2010).

What was measured:
Format in all cases: functional
Plasmodium falciparum [1] = test: GSK_TCMDC: Inhibition of Plasmodium falciparum 3D7 in whole red blood cells, using parasite LDH activity as an index of growth. Test compounds present at 2uM
Plasmodium falciparum [2] = test: GSK_TCMDC: Inhibition of Plasmodium falciparum Dd2 in whole red blood cells, using parasite LDH activity as an index of growth. Test compounds present at 2uM
HepG2 = test: GSK_TCMDC: Percent inhibition of human HepG2 cell line. Test compounds present at 10uM.

Compound | Inhibition (Plasmodium falciparum [1]) [%] | Inhibition (Plasmodium falciparum [2]) [%] | Inhibition (HepG2) [%]
Cc1cccc(C)c1C1CCN(C2CCC(NC(=O)/C=C/c3ccccc3)CC2)CC1 (centres undefined) | 100 | 45 | 42
O=C(O)C(F)(F)F.c1cc(-c2ccc(CNCc3ccsc3)cc2)cc(-c2nc3ccccc3[nH]2)c1 | 100 | 82 | 46
COc1ccc(CNc2ncc(-c3ccsc3)c(-c3nccs3)n2)cc1OC | 86 | 69 | 10
CCN(CCCN1CCCCC1)c1cc(C)nc(Nc2cc(Cl)ccc2C)n1.O=C(O)C(F)(F)F | 99 | 37 | 36
CN(C)CCC(O)(c1ccc(Br)cc1)c1cccnc1 (centres undefined) | 96 | 1 | 22
O=C(NC1CCCCC1)N(Cc1cccc(-c2ccc(CNC3CCCC3)cc2)c1)C1CCN(Cc2ccccc2)CC1.O=C(O)C(F)(F)F | 98 | 89 | 37
CC(C)(C)CN1C(=O)C(c2ccccc2)(c2ccccc2)N=C1N.O=CO | 98 | 94 | 32
CC(C)c1ccc(CN2CCC(NC(=O)c3ccc(-c4cccc(F)c4)s3)CC2)cc1.O=C(O)C(F)(F)F | 83 | 12 | 47
CC(C)C[C@H](NC(=O)c1cc2ccccc2s1)C(=O)N[C@H]1CCN(Cc2ccc(OCCCN(C)C)c(Cl)c2)C1.O=C(O)C(F)(F)F | 100 | 89 | 83
CN(C)CCN(C)Cc1nc(-c2ccc3c(Nc4ccc(Oc5ccccc5)cc4)ccnc3c2)cs1 | 100 | 100 | 27
CCNc1cc(C(=O)N[C@@H](Cc2ccccc2)[C@H](O)CNC2(CC(C)C)CC2)cc(N2CCCCS2(=O)=O)c1.Cl | 87 | 29 | 0
COc1ccc(Oc2cnc(N)nc2N)c(C(C)C)c1 | 97 | 0 | 58
CCOc1ccc(C(=O)N2CCOC(CCN3CCC4(CCc5ccccc54)CC3)(c3ccc(Cl)c(Cl)c3)C2)cc1 (centres undefined) | 81 | 25 | 25
CCN(CC)CCN(Cc1ccc(-c2ccc(C(F)(F)F)cc2)cc1)C(=O)Cn1c(CCc2ccc(F)cc2)nc(=O)c2ccccc21.O=C(O)C(O)C(O)C(=O)O | 97 | 58 | 42
CCCCCN1CCCN(Cc2cccc(NC(=O)c3cc4ccccc4s3)c2)CC1.O=C(O)C(F)(F)F | 99 | 30 | 29
CCN1CCC(N(Cc2ccc(-c3ccc(C(F)(F)F)cc3)cc2)C(=O)Cn2c(CCc3cccc(F)c3F)cc(=O)c3ccccc32)CC1.O=C(O)C(O)C(O)C(=O)O | 94 | 94 | 100
CN(C)CCCOc1ccc(CNCC(C)(C)c2nc(-c3ccc(Cl)c(O)c3)c(-c3ccncc3)[nH]2)cc1.Cl | 100 | 58 | 64
CCN(CC)CCN(Cc1ccc(-c2ccc(C(F)(F)F)cc2)cc1)C(=O)Cn1c(CCc2cc(F)ccc2F)nc(=O)c2ccccc21.O=C(O)C(O)C(O)C(=O)O | 98 | 52 | 42
CCCCCCNC(=O)C1Cc2c([nH]c3ccc(C)cc23)C2(CCN(CCc3ccccc3)CC2)N1 (centres undefined) | 85 | 24 | 31
COc1cccc(C2CCN(CCN3CCC(NC(=O)c4ccc(-c5ccc(C(F)(F)F)cc5)cc4)CC3)CC2)c1 | 99 | 99 | 46
O=C1Nc2cccc3c2C1(CCCCN1CCC(c2c(-c4ccc(F)cc4)[nH]c4ccccc24)CC1)CCC3 (centres undefined) | 91 | 28 | 25
COc1ccc(-c2nc3c(N)nc(N)nc3nc2C(C)C)cc1 | 96 | 0 | 71
O=C(O)C(F)(F)F.Oc1ccc(CCNc2nc(NCCCOc3cccc(CN4CCCCC4)c3Cl)nc(N3CCNCC3)n2)cc1 | 100 | 22 | 26
NC1CCN(CCNCc2cccc(-c3ccc(-c4nc5cc(F)ccc5[nH]4)cc3)c2)C1.O=C(O)C(F)(F)F (centres undefined) | 99 | 4 | 8

Compound | Inhibition (Plasmodium falciparum [1]) [%] | Inhibition (Plasmodium falciparum [2]) [%] | Inhibition (HepG2) [%]
O=C(CC1CCCC1)Nc1ccc2c(c1)CCC2 | 93 | 0 | 0
Cc1cc(Nc2cc(Cl)cc(Cl)c2)nc(N)n1 | 94 | 28 | 0
CC(C)CNC(=O)c1ccnc(-c2ccc(CNC3Cc4ccccc4C3)cc2)c1.O=C(O)C(F)(F)F | 99 | 29 | 25
COC(=O)CCCCOc1c(OC)cc(Cc2cnc(N)nc2N)cc1OC | 93 | 0 | 0
O=C(Nc1ccc(OC2CCN(Cc3ccccc3)C2)c(Cl)c1)c1ccc(F)cc1.O=C(O)C(F)(F)F (centres undefined) | 90 | 87 | 7
CC(Cc1ccc(C(=O)N2CCN(C(=O)c3ccc(CC(C)NCCc4cccc(Cl)c4)cc3)CC2)cc1)NCCc1cccc(Cl)c1 (centres undefined) | 100 | 85 | 99
CCc1ccc(CN(CCCOc2cccc(CC(=O)NCc3c[nH]cn3)c2)Cc2ccc(-n3ccnc3)cc2)cc1 | 99 | 28 | 1
Cc1cc(N[C@@H](CC(C)C)C(=O)Nc2ccccc2)nc(NCc2ccccc2C)n1.O=C(O)C(F)(F)F | 100 | 81 | 21
Cl.O=C(Nc1ccc(Cl)c(Cl)c1)Nc1ccc2nccc(N3CCNCC3)c2c1 | 99 | 62 | 18
CCCCc1cc(NCC)nc(Nc2ccc(F)cc2)n1 | 98 | 56 | 33
CCOC(=O)[C@H](Cc1cc([N+](=O)[O-])c(Oc2ccc(OC)c(Cc3ccc(OC)c(C(C)C)c3)c2)c([N+](=O)[O-])c1)NC(=O)C(F)(F)F | 94 | 0 | 5
COc1ccc2[nH]c(C(=O)Nc3cccc(-c4ccc(CN(C)C)cc4)c3)cc2c1 | 100 | 34 | 23
Cc1sc(CNCCCNc2cc(=O)c3ccccc3[nH]2)c(I)c1C.Cl | 94 | 48 | 0
O=C(Cn1c(CCc2cccc(F)c2F)cc(=O)c2cccnc21)N(CCN1CCCC1)Cc1ccc(-c2ccc(C(F)(F)F)cc2)cc1.O=C(O)C(O)C(O)C(=O)O | 99 | 64 | 48
O=C(c1ccc(-c2ccc(-c3nc4cc(C(F)(F)F)ccc4[nH]3)s2)cc1)N1CCN(CCc2ccccc2)CC1 | 98 | 60 | 23
Cc1cc(C)c2oc(-c3cccc(NC(=O)c4ccc([N+](=O)[O-])o4)c3C)nc2c1 | 90 | 67 | 0
O=C(c1ccccc1F)N(Cc1ccc(Cl)cc1)c1ccccn1 | 84 | 58 | 0
COc1ccc2nc(C)cc(NC3Cc4ccccc4C3)c2c1.Cl | 98 | 13 | 20
N#CN1CC[C@@H](OC(=O)N[C@@H]2C[C@H]2c2ccccc2)C1 | 84 | 56 | 0
O=C(O)C(F)(F)F.O=S(=O)(NCCN1CCCC1)c1cccc(-c2cccc(CNCc3ccccc3)c2)c1 | 97 | 73 | 32
CN(C)CCOc1ccc2c(c1)CN(C)CC2c1ccccc1.Cl (centres undefined) | 91 | 0 | 15
COc1ccc(CNC(=O)c2cnc3c(O)cccc3c2Nc2cccc(NC(=O)c3ccc(Cl)c([N+](=O)[O-])c3)c2)cc1.O=C(O)C(F)(F)F | 86 | 21 | 48
Fc1ccc2[nH]c(-c3ccc(-c4ccc(CNCCN5CCNCC5)cc4)cc3)nc2c1.O=C(O)C(F)(F)F | 96 | 70 | 94
Cc1nc(N2CCC(C)CC2)c2c3c(sc2n1)CCCC3 | 93 | 39 | 13
